Consider 28 compounds from PubChem BioAssay (NCATS).

Values joined by “and” are separate entries in the source; they are usually repeats but may differ in a detail not shown here. Identical values can stand only once. A number with no mark means an inactive call. Inconclusive results are not listed. Active and inactive are the calls of the source. Calls come from the whole dose curve; as a rule, active = well fitted curve in the direction sought with a large enough effect; inconclusive = small, poorly fitted or top-dose-only effect, or another doubt; inactive = no such curve, though single readings can be large; an effect the other way counts as inactive or inconclusive.

In experiment [1] the target is Cytochrome P450 3A4 (Homo sapiens) (UniProt P08684). The experiment can be described thus: qHTS Assay for Inhibitors and Substrates of Cytochrome P450 3A4 (AID 884). Note: potency is the fitted concentration of half-maximal effect; nearly all actives have a fitted effect of over 50% in size. As to conditions: recombinant CYP3A4, Luciferin-PPXE luminescence; series mostly up to 57.1 µM. The essentials:
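Luminescent readout of luciferin produced by CYP3A4 (20 nM) dealkylation of Luciferin-PPXE, 25 uM (its KM). NADPH-driven reaction ran 60 min at RT after 10 min compound preincubation; data scaled to 57 uM ketoconazole as 100% inhibition.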

The target is the same in experiment [2]. Briefly: qHTS Assay for Activators of Cytochrome P450 3A4 (AID 885). Note: nearly all actives have a fitted effect of over 65% in size. Particulars: recombinant CYP3A4, Luciferin-PPXE luminescence, 60 min; series mostly up to 57.1 µM. The essentials:
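Human CYP3A4 dealkylates Luciferin-PPXE to luciferin, which luciferase detection converts to light. Substrate was at its KM (25uM), buffer 200mM KPO4, reaction 60 min at RT.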

Cytochrome P450 3A4 (Homo sapiens), sequence (P08684 whole entry, looked up): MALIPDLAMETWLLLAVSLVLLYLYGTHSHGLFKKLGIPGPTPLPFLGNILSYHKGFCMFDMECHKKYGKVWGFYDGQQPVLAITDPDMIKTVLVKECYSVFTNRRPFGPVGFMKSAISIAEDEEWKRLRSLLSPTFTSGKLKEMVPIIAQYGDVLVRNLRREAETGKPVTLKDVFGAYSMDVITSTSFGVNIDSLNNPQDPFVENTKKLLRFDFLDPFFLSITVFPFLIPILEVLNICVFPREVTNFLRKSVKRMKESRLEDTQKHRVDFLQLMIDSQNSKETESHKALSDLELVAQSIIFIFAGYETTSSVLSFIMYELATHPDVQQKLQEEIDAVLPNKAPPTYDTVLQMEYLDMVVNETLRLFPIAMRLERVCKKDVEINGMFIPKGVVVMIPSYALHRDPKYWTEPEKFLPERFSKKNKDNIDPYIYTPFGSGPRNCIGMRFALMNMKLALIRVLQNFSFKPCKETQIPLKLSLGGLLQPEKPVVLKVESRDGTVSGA

`COC(=O)C/C=C\[C@@H](C)[C@@H](/C=N\O[C@@H](C)c1cn([C@H](CO)Cc2ccccc2)nn1)OC`: in experiment [1], the Potency is 3.98 µM (active). The activity change, positive = activation in experiment [2] is -56.1% [at 11.4 µM] and -71.3% [at 11.4 µM].

Consider `O=C1[C@H]2[C@H]3[C@H](O)[C@H](O)C/C(=N/OC[C@@H](O)COCc4ccco4)[C@@H]3CC[C@@H]2C(=O)N1Cc1ccccc1`, for which the Potency in experiment [1] is 3.16 µM (active). For the same compound, in experiment [2], the activity change, positive = activation was -71.1% [at 11.4 µM].

Take `COC(=O)[C@@H]1C[C@@H]2CC[C@@H](O)C[C@@H]2N1Cc1ccc(Cl)cc1`: the Potency in experiment [1] is 15.8 µM (active). Also, in experiment [2], the Potency entry was “inactive”.

On to `COC(=O)[C@@H]1C[C@H]2CC[C@H](O)C[C@H]2N1Cc1ccc(Cl)cc1`, for which the Potency in experiment [1] is 12.6 µM (active). Besides, in experiment [2], the Potency entry is “inactive”.

Consider `CO[C@H]1COC(=O)C/C=C\[C@H](C)[C@@H](NS(=O)(=O)c2ccc(C)cc2)COC(=O)CCC[C@@H]1C`, for which the Potency in experiment [1] is 3.98 µM (active). In addition, the activity change, positive = activation in experiment [2] is -92.6% [at 11.4 µM].

For the compound `O=C(N/N=C1/C[C@@H](O)[C@@H](O)[C@@H]2[C@@H]3C(=O)N(Cc4ccc5c(c4)OCO5)C(=O)[C@H]3CC[C@@H]12)OCc1ccccc1`, the Potency in experiment [1] was 1.26 µM (active). Besides, in experiment [2], the activity change, positive = activation is -74.6% [at 11.4 µM].

Turning to `CO[C@H]1COC(=O)C/C=C\[C@H](C)[C@@H](OC)COC(=O)[C@H](Cc2ccccc2)NC(=O)C/C=C\[C@@H]1C`, the Potency in experiment [1] is 3.16 µM (active). Moreover, the activity change, positive = activation in experiment [2] is -62.1% [at 11.4 µM].

For `O=C1C=C(NCCO)C(=O)c2cnccc21`, in experiment [1], the Potency was 7.94 µM (active). Further, in experiment [2], the Potency result is “inactive”.

`CCCCCCN(C(=O)CCCCCN1C(=O)NC(c2ccc(C(C)(C)C)cc2)C(C(=O)OCc2ccccc2)=C1C)C(C(=O)NCCCC)c1ccc(OCC(=O)OC)c(C(=O)OC)c1` (stereo unspecified): the Potency in experiment [1] was 1.26 µM (active). In addition, the Potency result in experiment [2] was “inactive”.

Regarding `COC(=O)[C@@H]1C[C@@]2(O)[C@@H](O)[C@@H](O)[C@@H](O)C[C@H]2N1CC(c1ccccc1)c1ccccc1`, the Potency in experiment [1] was 3.16 µM (active). In experiment [2], the Potency entry was “inactive”.

With `CCC1=C(OC(=O)N(CC)CC)N2C(=O)OC(=NCC3CC3)[C@]2(C)[C@H]2C1=CC[C@H]1C(=O)N(CC)C(=O)[C@H]12`, the Potency in experiment [1] is 3.98 µM (active). Besides, the Potency entry in experiment [2] is “inactive”.

`CCC1=C2CC[C@H]3C(=O)NC(=O)[C@H]3[C@H]2[C@@]2(Cc3ccccc3)C(=NCc3ccccc3)OC(=O)N2C1=O`: in experiment [1], the Potency was 6.31 µM (active). Also, in experiment [2], the Potency entry is “inactive”.

On to `C/C(CCN1CCc2nc(-c3ccccc3)c(-c3ccccc3)cc2C1)=N\OC[C@@H](O)COCc1ccco1`, for which the Potency in experiment [1] was 3.16 µM (active). Also, the activity change, positive = activation in experiment [2] was -86.5% [at 11.4 µM].

On to `C/C(CCC(=O)OC[C@@H]1O[C@H](C#Cc2ccccc2)C=C[C@@H]1Oc1ccc(C)cc1)=N/O[C@@H](C)CN1CCCCc2nc(C)c(C)cc21`, for which the Potency in experiment [1] is 3.16 µM (active). In addition, the activity change, positive = activation in experiment [2] was -94.6% [at 11.4 µM].

As for `CN(C)C(=O)[C@]1(C)C[C@H]1[C@H](NC(=O)CNC(=O)[C@@H]1CCCN1C(=O)[C@]1(C)C[C@H]1[C@H](NC(=O)OCc1ccccc1)c1ccccc1)c1ccccc1`, in experiment [1], the Potency was 0.398 µM (active). Moreover, in experiment [2], the Potency entry is “inactive”.

Consider `CCC1=C2CC[C@H]3C(=O)N(CC)C(=O)[C@H]3[C@H]2[C@@]2(C)C(=O)N(CC(=O)OC)C(=O)N2C1=O`, for which, in experiment [1], the Potency is 7.94 µM (active). For the same compound, the Potency entry in experiment [2] is “inactive”.

On to `COC(=O)C/C=C\[C@@H](C)[C@@H](/C=N\O[C@@H](C)c1cn([C@H](CO)Cc2ccccc2)nn1)NS(=O)(=O)c1ccc(C)cc1`, for which the Potency in experiment [1] was 3.98 µM (active) and 2 µM (active). Besides, the activity change, positive = activation in experiment [2] is -101% [at 11.4 µM] and -92.7% [at 11.4 µM].

Regarding `C=CC[C@@H]1C=C[C@H](O/N=C(\C)CCN2CCCc3nc(C)c(C)cc32)[C@H](CO)O1`, the Potency in experiment [1] is 2.51 µM (active). In experiment [2], the activity change, positive = activation is -70.1% [at 11.4 µM].

`CC(C)=CCC/C(C)=C/CO/N=C1/C[C@@H](O)[C@@H](O)[C@@H]2[C@@H]3C(=O)N(Cc4ccc5c(c4)OCO5)C(=O)[C@H]3CC[C@@H]12`: in experiment [1], the Potency was 1.58 µM (active). Further, in experiment [2], the activity change, positive = activation was -86.9% [at 11.4 µM].

Regarding `CN1C[C@@H]2C(c3ccc(C(F)(F)F)cc3)C3(c4ccc(C#N)cc4)CC2(C3)[C@H]1c1ccccc1` (stereo partly specified), the Potency in experiment [1] is 20 µM (active). Also, in experiment [2], the Potency entry was “inactive”.

`COc1ccc(O[C@H]2C=C[C@@H](c3ccccc3)O[C@H]2COC(=O)CC/C(C)=N\O[C@@H](C)c2cc(-c3c(C)cc(C)cc3C)no2)cc1`: the Potency in experiment [1] was 3.16 µM (active). For the same compound, the activity change, positive = activation in experiment [2] is -63.2% [at 11.4 µM].

As to `CCC1=C(OC(=O)N(CC)CC)N2C(=O)OC(=NCCOC)[C@]2(C)[C@H]2C1=CC[C@H]1C(=O)N(CC(=O)OC)C(=O)[C@H]12`, the Potency in experiment [1] was 10 µM (active). In addition, the Potency result in experiment [2] was “inactive”.

As for `CC(C)(C)NC(=O)C(c1ccc(I)cc1)N(CCN1CCOCC1)C(=O)CCCNC(=O)c1ccccc1` (stereo unspecified), in experiment [1], the Potency is 3.98 µM (active). Further, the Potency entry in experiment [2] was “inactive”.

Take `COC(=O)c1ccc(C(NC(=O)OCc2ccccc2)/C(I)=C/[C@@H](C)C(=O)NCc2ccncc2)cc1` (stereo partly specified): the Potency in experiment [1] is 1.58 µM (active). The Potency result in experiment [2] is “inactive”.

On to `CCC1=C(OC(=O)N(CC)CC)N2C(=O)OC(=NCc3ccccc3)[C@]2(C)[C@H]2C1=CC[C@H]1C(=O)N(CC(=O)OC)C(=O)[C@H]12`, for which the Potency in experiment [1] was 5.01 µM (active). Further, the Potency entry in experiment [2] is “inactive”.

As for `CCCNC(=O)OC[C@@H]1O[C@H](c2ccccc2)C=C[C@@H]1Oc1ccc(OC)cc1`, in experiment [1], the Potency was 3.98 µM (active). In addition, the activity change, positive = activation in experiment [2] was -82.9% [at 11.4 µM].

For the compound `CCC1=C(OC(=O)N(CC)CC)N2C(=O)OC(=NCC3CC3)[C@]2(C)[C@H]2C1=CC[C@H]1C(=O)NC(=O)[C@H]12`, the Potency in experiment [1] is 10 µM (active). In addition, in experiment [2], the Potency entry is “inactive”.

For the compound `COC(=O)c1cccc(C23CC4(C2)[C@H](CN(Cc2ccc(C(F)(F)F)cc2)[C@@H]4c2ccccc2)C3c2ccccc2)c1` (stereo partly specified), the Potency in experiment [1] was 12.6 µM (active). Also, the Potency entry in experiment [2] was “inactive”.
